Source: PubChem BioAssay AID504832 (National Center for Advancing Translational Sciences (NCATS), 2011)
About 18,000 (5.8%) of roughly 310,000 compounds were called active. Not shown: some 22% with an inconclusive outcome. Calls come from the whole dose curve; as a rule, active = well fitted inhibition curve with a large enough effect; inconclusive = small, poorly fitted or top-dose-only effect, or another doubt; inactive = no such curve, though single readings can be large or run the other way. The entries come from a sample that favours actives as a whole.

Assay: Primary qHTS for delayed death inhibitors of the malarial parasite plastid, 48 hour incubation
Details: P. falciparum luciferase growth in erythrocytes; series mostly up to 28.7 µM; activity change, negative = inhibition: at the top concentration
Summary of the method: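 Luminescence readout; reporter = integrated firefly luciferase in P. falciparum. RBC culture at 2% hematocrit, 0.1% parasitemia final, 37 C/5% CO2; decreased signal taken as growth inhibition.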
% is set by controls: 0 for no effect and ±100 for the full control effect; potency is the fitted concentration of half-maximal effect.

Q: Which “activity change, negative = inhibition” value does the source give for `CCOc1ccc(C(=O)COC(=O)c2ccc(-n3cnnn3)cc2)cc1` here?
A: Its value is -4.08% (inactive).

Q: For `CCn1c(SCC(=O)NCc2ccco2)nnc1-c1ccc(N)cc1`, which “activity change, negative = inhibition” value is on record?
A: The value was 19.4% (inactive).

Q: With `COc1ccccc1S(=O)(=O)c1c(C)cc(C)[nH]c1=O` as the compound, how does the “activity change, negative = inhibition” value read?
A: Its value is 1.78% (inactive).

Q: Which “activity change, negative = inhibition” value does the source give for `CS(=O)(=O)N1CCc2cc(C(=O)Nc3ccccc3Br)ccc21` here?
A: The value was 88.1% (inactive).

Q: For `O=C(NC1CCCCCC1)C1CCN(C(=O)c2ccc(Cl)cc2)CC1`, which “activity change, negative = inhibition” value is on record?
A: Its value is -23.6% (inactive).

Q: With `CCCOc1cccc(C(=O)NCCCNC(=O)c2cccnc2)c1` as the compound, how does the “activity change, negative = inhibition” value read?
A: The value was -2.92% (inactive).

Q: For `COc1ccc(C(=O)C2CCCN(Cc3cccn3-c3ccccn3)C2)c(C)c1` (stereo unspecified), which Potency is on record?
A: The Potency was 6.57 µM (active).

Q: With `COc1ccc(N2C(=O)C(Cc3ccccc3)NC2=S)cc1` (stereo unspecified) as the compound, how does the “activity change, negative = inhibition” value read?
A: The value was 16.6% (inactive).

Q: With `CC(CN1CCOCC1)c1ccccc1` (stereo unspecified) as the compound, how does the “activity change, negative = inhibition” value read?
A: Its value is -5.89% (inactive).

Q: With `C=CCC1(C#N)C(=S)NC(C)=C(C(=O)OCC)C1c1ccccc1` (stereo unspecified) as the compound, how does the Potency read?
A: The Potency was 1.47 µM (active).

Q: With `COc1ccc(C(=O)Nc2ccc(C3(C#N)CCCC3)cc2)cc1OC` as the compound, how does the “activity change, negative = inhibition” value read?
A: The value was 76% (inactive).

Q: Which “activity change, negative = inhibition” value does the source give for `O=C(O)c1ccc2c(=O)n3c(nc2c1)/C(=C/c1ccc(OC(F)F)cc1OC(F)F)CC3` here?
A: Its value is -15.1% (inactive).

Q: For `Nc1nc(SCC(=O)Nc2ccc(Cl)c([N+](=O)[O-])c2)n[nH]1`, which “activity change, negative = inhibition” value is on record?
A: The value was -18.9% (inactive).

Q: Which “activity change, negative = inhibition” value does the source give for `Cc1ccc(N2CC(C(=O)Nc3cc(Cl)ccc3-n3cncn3)CC2=O)cc1` (stereo unspecified) here?
A: Its value is -22.5% (inactive).

Q: For `COc1cc(/C=C2\SC(=S)N(Nc3ncc(C(F)(F)F)cc3Cl)C2=O)cc(OC)c1OC`, which “activity change, negative = inhibition” value is on record?
A: Its value is 4.07% (inactive).

Q: Which Potency does the source give for `COc1ccccc1N1CCN(C(=O)c2c(-c3c(Cl)cccc3Cl)noc2C)CC1` here?
A: The Potency was 10.4 µM (active).

Q: With `COc1ccc(N2C(=O)c3ccccc3NC2c2ccc(OC)c(CN3CCOCC3)c2)cc1` (stereo unspecified) as the compound, how does the “activity change, negative = inhibition” value read?
A: The value was 46% (inactive).

Q: Which “activity change, negative = inhibition” value does the source give for `Cc1n[nH]c(=O)n1-c1ccc(Oc2ccccc2)cc1` here?
A: The value was 87.2% (inactive).

Q: With `COc1ccc(NC(=O)Cn2nnc(C(=O)NCCc3ccc(OC)c(OC)c3)c2N)cc1` as the compound, how does the “activity change, negative = inhibition” value read?
A: The value was -10.4% (inactive).

Q: With `COc1ccc(Cl)cc1NC(=O)c1oc(C)nc1C` as the compound, how does the “activity change, negative = inhibition” value read?
A: Its value is 24% (inactive).

Q: For `CCCCn1c(N)c(N(CC)C(=O)c2ccccc2C(F)(F)F)c(=O)[nH]c1=O`, which “activity change, negative = inhibition” value is on record?
A: The value was -1.06% (inactive).

Q: Which “activity change, negative = inhibition” value does the source give for `CCOC(=O)Nc1ccc(NC(=O)OCC)cc1` here?
A: The value was 56% (inactive).

Q: For `CN(c1ccccc1)S(=O)(=O)c1ccc(NC(=O)COc2ccccc2)cc1`, which “activity change, negative = inhibition” value is on record?
A: Its value is 28.6% (inactive).

Q: With `CCN(CC(=O)NCc1cccs1)C(=O)c1ccc(OC)c(S(=O)(=O)N2CCOCC2)c1` as the compound, how does the “activity change, negative = inhibition” value read?
A: The value was 1.87% (inactive).

Q: Which “activity change, negative = inhibition” value does the source give for `CCn1c2ccccc2c2cc(NC(=O)COC(=O)c3ccccc3Br)ccc21` here?
A: Its value is 17% (inactive).

Q: With `COc1ccc(OCc2cc(C(=O)N3CCCC3)no2)c2ccccc12` as the compound, how does the “activity change, negative = inhibition” value read?
A: The value was -19.2% (inactive).

Q: With `Cc1cc(-c2ccc(C)c(S(=O)(=O)Nc3ccc(S(N)(=O)=O)cc3)c2)on1` as the compound, how does the “activity change, negative = inhibition” value read?
A: The value was 24.5% (inactive).

Q: Which “activity change, negative = inhibition” value does the source give for `CC(C)=N/N=C1/NC(=O)C(Cc2ccccc2)S1` (stereo unspecified) here?
A: The value was -27.8% (inactive).

Q: With `COc1ccc(-c2nc(CS(=O)(=O)CC(=O)NCc3cccc(Br)c3)c(C)o2)cc1` as the compound, how does the “activity change, negative = inhibition” value read?
A: The value was 3.55% (inactive).

Q: For `CCOC(=O)C1=C(N)N(c2ccc(C)cc2)C2=C(C(=O)CCC2)C1c1cccs1` (stereo unspecified), which Potency is on record?
A: Its Potency is 9.28 µM (active).

Q: With `CSc1nc2ccccc2c(=O)n1Cc1ccc(F)cc1` as the compound, how does the “activity change, negative = inhibition” value read?
A: The value was -13% (inactive).

Q: With `CCOc1ccc(N(C(=O)c2snc(C(N)=O)c2N)C(C(=O)NCC2CCCO2)c2c[nH]c3ccccc23)cc1` (stereo unspecified) as the compound, how does the Potency read?
A: Its Potency is 5.22 µM (active).

Q: Which “activity change, negative = inhibition” value does the source give for `Cc1csc2nc(COC(=O)c3cccc(N(C)C)c3)cc(=O)n12` here?
A: The value was 159% (inactive).

Q: For `CCN(CC)CCCN=Cc1c(O)n(-c2ccc(C)cc2)c(=O)c2ccccc12`, which “activity change, negative = inhibition” value is on record?
A: Its value is -11.5% (inactive).

Q: With `O=C(Nc1ccc2cn[nH]c2c1)c1ccc(S(=O)(=O)N2CCOCC2)cc1` as the compound, how does the “activity change, negative = inhibition” value read?
A: The value was -8.06% (inactive).

Q: Which “activity change, negative = inhibition” value does the source give for `COc1cc(C(=O)NNC(=O)c2ccc(S(=O)(=O)N3CCCCC3)cc2)cc(OC)c1OC` here?
A: Its value is 1.28% (inactive).

Q: With `CC1(C)CC(=O)C2=C(C1)Nc1cc(C(=O)c3ccccc3)ccc1NC2c1ccccn1` (stereo unspecified) as the compound, how does the “activity change, negative = inhibition” value read?
A: The value was -3.64% (inactive).

Q: Which “activity change, negative = inhibition” value does the source give for `COc1ccc(C(=O)CCc2ccccc2O)c(OC)c1` here?
A: The value was 117% (inactive).

Q: For `COc1ccc2oc(=O)cc(CN3CCOCC3)c2c1`, which “activity change, negative = inhibition” value is on record?
A: Its value is -29% (inactive).

Q: For `O=C1C(Cc2ccc(O)cc2)NC(=S)N1Cc1ccccc1` (stereo unspecified), which Potency is on record?
A: The Potency was 2.94 µM (active).

Q: Which Potency does the source give for `CCN(CC)CCNCc1ccc(OCc2ccc(Cl)nc2)c(OC)c1` here?
A: The Potency was 10.4 µM (active).

Q: Which “activity change, negative = inhibition” value does the source give for `O=C(CSc1nn(-c2ccc(F)cc2)c(=S)s1)NC1CCS(=O)(=O)C1` (stereo unspecified) here?
A: The value was -19.4% (inactive).

Q: For `Cc1ccc(C2Nc3ccccc3C(=O)N2CCN2CCNC2=O)cc1` (stereo unspecified), which “activity change, negative = inhibition” value is on record?
A: Its value is -5.97% (inactive).

Q: For `CC12CCC(C(=O)N3CCN(c4ncccn4)CC3)(c3nc4ccccc4nc31)C2(C)C` (stereo unspecified), which Potency is on record?
A: Its Potency is 11.7 µM (active).

Q: With `Cn1c(N)c(C(=O)COC(=O)COc2ccc(Cl)cc2)c(=O)n(C)c1=O` as the compound, how does the “activity change, negative = inhibition” value read?
A: The value was 20.5% (inactive).

Q: For `CCOc1cc(NC(=O)Nc2ccccc2)c(OCC)cc1NC(=O)CC`, which “activity change, negative = inhibition” value is on record?
A: Its value is -1.2% (inactive).

Q: With `Cc1cccc(OCC(=O)NC2CC(C)(C)NC(C)(C)C2)c1` as the compound, how does the “activity change, negative = inhibition” value read?
A: The value was 9.53% (inactive).

Q: Which Potency does the source give for `CCn1c(O)c(N=NC(=O)c2cccc(S(=O)(=O)N3CCCCC3)c2)c2ccccc21` here?
A: The Potency was 11.7 µM (active).

Q: With `Cc1c(NS(=O)(=O)c2cc(C(=O)NCCc3ccc(F)cc3)cc(Cl)c2Cl)c(=O)n(-c2ccccc2)n1C` as the compound, how does the “activity change, negative = inhibition” value read?
A: The value was -17% (inactive).

Q: Which “activity change, negative = inhibition” value does the source give for `COc1ccc(CC(=O)Nc2ccc3c(c2)CCC3)cc1S(=O)(=O)N1CCOCC1` here?
A: Its value is -21.2% (inactive).

Q: Which “activity change, negative = inhibition” value does the source give for `O=C(CN1CCN(S(=O)(=O)c2ccc(F)cc2)CC1)Nc1ccccc1F` here?
A: Its value is -3.52% (inactive).

Q: For `O=C(C1CCN(Cc2ccc(Cl)cc2)CC1)N1CCN(Cc2ccc3c(c2)OCO3)CC1`, which “activity change, negative = inhibition” value is on record?
A: The value was -25.3% (inactive).

Q: With `CCOC(=O)c1c(C)nc(-c2ccccc2)nc1NC(=O)C(C)C` as the compound, how does the “activity change, negative = inhibition” value read?
A: The value was 176% (inactive).

Q: With `Cc1nc(COc2cc3oc(=O)cc(C)c3cc2Cl)cs1` as the compound, how does the “activity change, negative = inhibition” value read?
A: Its value is 56.1% (inactive).

Q: For `CC(C)=CCN1CCN(Cc2cc3ccccc3[nH]2)CC1CCO` (stereo unspecified), which “activity change, negative = inhibition” value is on record?
A: The value was 2.8% (inactive).

Q: With `CCn1c(SCC(=O)N/N=C/C=C/c2ccccc2[N+](=O)[O-])nnc1-c1ccccc1` as the compound, how does the “activity change, negative = inhibition” value read?
A: Its value is -3% (inactive).

Q: For `Cc1ccc2c(c1)N(C(=O)CCC(=O)NCc1cccnc1)CCO2`, which “activity change, negative = inhibition” value is on record?
A: Its value is 8.95% (inactive).

Q: For `CCC1=Nc2cc(C(=O)NCCN3CCCC3)ccc2Sc2ccc(C)cc21`, which Potency is on record?
A: Its Potency is 10.4 µM (active).

Q: For `Cc1occc1C(=O)NC1CCCN(Cc2ccc(CC(C)C)cc2)C1` (stereo unspecified), which “activity change, negative = inhibition” value is on record?
A: The value was -22.7% (inactive).

Q: With `O=C(NCCSc1ncc(-c2ccccc2)[nH]1)c1ccco1` as the compound, how does the “activity change, negative = inhibition” value read?
A: The value was 2.49% (inactive).

Q: For `COc1ccc(/C=C/C2=CC(C)(C)NC(=S)N2)c(OC)c1`, which Potency is on record?
A: Its Potency is 10.4 µM (active).

Q: For `COc1ccc(/C=C2\SC(=S)N(CCC(=O)Nc3cccc(C(=O)O)c3)C2=O)cc1OC`, which “activity change, negative = inhibition” value is on record?
A: Its value is 42.2% (inactive).

Q: Which “activity change, negative = inhibition” value does the source give for `COC(=O)c1noc(C)c1-c1ccnn1C(=O)c1ccc(Cl)cc1` here?
A: The value was 37.8% (inactive).

Q: For `O=CN1CCN(C(=O)c2ccc3c(c2)OCO3)CC1`, which “activity change, negative = inhibition” value is on record?
A: The value was 12.7% (inactive).

Q: For `CN(C(=O)c1cccc(OC2CCN(S(=O)(=O)N(C)C)CC2)c1)C1CCOC1` (stereo unspecified), which “activity change, negative = inhibition” value is on record?
A: Its value is -0.341% (inactive).

Q: For `O=S(=O)(NC1CC1)c1ccc(F)c(F)c1`, which “activity change, negative = inhibition” value is on record?
A: Its value is 21.7% (inactive).
